Out of some 390,000 compounds screened, about 360 (0.092%) were called active. A call without a number means that no potency is given here. Calls come from the whole dose curve; as a rule, active = well fitted inhibition curve with a large enough effect; inconclusive = small, poorly fitted or top-dose-only effect; inactive = no such curve, though single readings can be large or run the other way. The sample as a whole holds a higher share of actives than the screen did.
Potency is the fitted concentration of half-maximal effect.

Isocitrate dehydrogenase [NADP] cytoplasmic (Homo sapiens), sequence (O75874 whole entry R132H, stated change not applied, canonical isoform): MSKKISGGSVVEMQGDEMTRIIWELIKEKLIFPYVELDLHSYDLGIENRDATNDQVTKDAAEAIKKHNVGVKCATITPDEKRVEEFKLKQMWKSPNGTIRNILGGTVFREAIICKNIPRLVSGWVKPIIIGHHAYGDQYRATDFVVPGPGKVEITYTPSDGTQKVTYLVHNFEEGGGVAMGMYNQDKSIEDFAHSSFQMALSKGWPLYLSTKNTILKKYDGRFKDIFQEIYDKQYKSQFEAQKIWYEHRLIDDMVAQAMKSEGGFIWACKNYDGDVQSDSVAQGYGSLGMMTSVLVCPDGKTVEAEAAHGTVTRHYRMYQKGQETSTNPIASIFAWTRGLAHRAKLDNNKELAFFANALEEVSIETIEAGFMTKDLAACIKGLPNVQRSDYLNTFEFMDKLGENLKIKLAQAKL

The target of this test is Isocitrate dehydrogenase [NADP] cytoplasmic (Homo sapiens) (UniProt O75874). The test can be described thus: qHTS for Inhibitors of mutant isocitrate dehydrogenase 1 (IDH1): qHTS. Note: nearly all actives have a fitted effect of over 65% in size. The conditions noted are these: IDH1-R132H enzyme, NADPH consumption, diaphorase/resazurin fluorescence; series mostly up to 76.6 µM. An excerpt:
Unbiased genomic sequencing for 22 glioma genomes found recurrent mutation of isocitrate dehydrogenase 1 (IDH1) on chromosome 2q33-a gene encoding the cytosolic isoform of IIDH1associated with the tricarboxylic acid cycle (TCA) that catalyzes the oxidative decarboxylation of isocitrate, yielding alpha-ketoglutarate and CO2 via NADP+ to NADPH conversion. Subsequent studies confirmed the recurrent IDH mutations in up to 70% of secondary gliomas and in 10% of AML cases. […] This in effect defines IDH1 as an oncogene, and provides an extraordinary opportunity to discover chemical probes against mutant IDH1 that may translate into much needed new therapies for glioma and AML patients. […] NIH Chemical Genomics Center [NCGC] NIH Molecular Libraries Probe Centers Network [MLPCN] MLPCN Grant: DA032129 Assay Submitter (PI): Lenny Dang, Agios Pharmaceuticals
IDH1-R132H (0.5 ug/mL) was dispensed into black, solid-bottom 1536-well plates at 3 uL/well in 20 mM Tris-HCl (pH 7.5), 150 mM NaCl, 10 mM MgCl2, 4 mM beta-ME, and 0.05% protease-free BSA. Then, 23 nL of compounds or DMSO were delivered to each well using a pin tool. A pre-read was run on the Viewlux to identify fluorescent compounds (540 nm excitation filter, 598 nm emission filter, bodipy mirror and 2 second exposure). After 30 minutes of incubation with compound, 3 uL of substrate mix were dispensed (0.016 mM NADPH, 2 mM alpha-KG, 20 mM Tris-HCl (pH 7.5), 150 mM NaCl, 10 mM MgCl2, and 0.05% protease-free BSA). Plates were spun for 1 min at 1000xg and incubated at room temperature for 80 min. Then 1.5 uL of each detection reagent component for the coupling system were added (0.12 mg/mL diaphorase and 0.072 mM resazurin, each in 20 mM Tris-HCl (pH 7.5), 150 mM NaCl, 10 mM MgCl2, and 0.05% protease-free BSA ) The protein, substrate and two detection components were maintained at 4 °C throughout the screen. Additionally, the substrate and resazurin reagents were protected from light. The plates were measured on an Envision plate reader for fluorescence signal using a 540 nm excitation filter and 590 nm emission filter with 10 flashes. 1x and 0x (no-enzyme) IDH1-R132H enzyme control were used to normalize %Activity of identified inhibitors; 0x enzyme values corresponded to 100% Activity (full inhibition), while 1x IDH1-R132H enzyme values were used to normalize 0%Activity (no inhibition). Concentration-response curves were fitted to the signals arising from the resulting fluorescence. The concentration-effect curves were then classified based on curve quality (r2), response magnitude and degree of measured activity, and compounds were subsequently categorized based on their curve class. […] Keywords: isocitrate dehydrogenase, IDH1, IDH1-R132H, MLSMR, MLPCN, NIH Roadmap, qHTS, NCGC
For orientation: Quantitative high-throughput screening tests each substance at several concentrations.
`CSc1ncc(C(=O)NCc2ccccc2Cl)c(C(F)(F)F)n1`: the Potency entry was “inactive”. For `Cc1ccc(CN2CCC(CNC(=O)c3cnn(-c4ccc(C)cc4)c3C3CCN(C(=O)OC(C)(C)C)CC3)CC2)cc1` the value was “inactive”; for `CCc1ccc(C2C(C(=O)Nc3ccccc3)=C(C)Nc3c(C(=O)Nc4ccc(C)cc4)cnn32)cc1` (stereo unspecified), “inactive”. To `Cc1ccc(O)c(NC(=O)c2cc(-c3ccc(F)cc3)no2)c1` belongs “inactive”; to `O=c1cc(CSc2ncn[nH]2)[nH]c2ccc(F)cc12`, “inactive”; to `COc1ccc(-c2nc(C)c(CCNC(=O)c3ccc(C(F)(F)F)cc3)s2)cc1OC`, “inactive”.

As for `Cc1cc(Cl)ccc1NC(=O)Cc1ccc(NC(=O)N2CCCCc3ccccc32)cc1`, the Potency entry was “inactive”. As to `COC(=O)c1ccc(-c2c(-c3ccccc3)ncc3cc(OC)c(OC)cc23)cc1`, the Potency was 39.8 µM (active). In the case of `Cc1ccccc1Nc1nn2c(=O)c3ccc(C(=O)NCCc4ccc(Cl)cc4)cc3nc2s1`, the Potency result was “inactive”. For `COc1cc(C(=O)N(Cc2ccc(C(C)C)cc2)C2CCS(=O)(=O)C2)cc(OC)c1OC` (stereo unspecified) the value was “inactive”. Consider `COc1ccc(CNC(=O)COC(=O)C2=Cc3ccccc3OC2)cc1`, for which the Potency is 52.1 µM (active). To `CCN(CC)C(=O)CSc1nc2ccsc2c(=O)n1Cc1ccccc1Cl` belongs “inactive”; to `Cc1ccccc1CCNC(=O)C1CCN(c2nc3ccccc3nc2C(F)(F)F)CC1`, “inactive”; to `COc1ccc(CN2C(=O)CC(Cc3ccc(C)cc3)C2=O)cc1OC` (stereo unspecified), “inactive”. For `CCOC(=O)c1ccc(NC(=O)Cn2c(=O)cc(C)c3c(C)nn(-c4cccc(F)c4)c32)cc1` the value was “inactive”. For `Cc1ccc(S(=O)(=O)N(Cc2nc(-c3ccc(Cl)cc3)no2)C2CCCCC2)cc1` the value was “inactive”; for `COc1cc(OC)c(N(C)C(=O)c2cc3c(=O)oc4ccccc4c3s2)cc1Cl`, “inactive”. On to `O=C(COc1ccc(Cl)cc1)Nc1ccccc1OCc1cc(=O)n2ccccc2n1`, for which the Potency result is “inactive”. `CN(C)c1cccc(C(=O)Nc2nc3ccc(S(=O)(=O)NC(C)(C)C)cc3s2)c1`: the Potency result was “inactive”. To `Cc1ccc(CNC(=O)CSc2c3c(nc4cc(Cl)ccc24)CCCC3)cc1` belongs “inactive”; to `COc1ccc(-c2nc(Cn3c(=O)cc(C)c4c(C)nn(-c5ccccc5)c43)c(C)o2)cc1OC`, “inactive”. To `CCOC(=O)c1ccc(NC(=O)CCS(=O)(=O)c2ccc(C)cc2)cc1` belongs “inactive”. `O=C(Cn1c(=O)nc(-c2ccccc2)c2cc(Cl)ccc21)NCc1ccc(Cl)cc1`: the Potency result was “inactive”. Regarding `NS(=O)(=O)c1ccc2nc(NC(=O)COc3ccccc3)sc2c1`, the Potency result was “inactive”.

As for `CCC(=O)Nc1cccc(C(=O)OCc2cc(=O)n3nc(CC)sc3n2)c1`, the Potency result is “inactive”. To `Cc1ccc(CCNC(=O)c2ccc(CNS(=O)(=O)c3ccc(C)cc3)cc2)cc1` belongs “inactive”. To `COc1ccccc1NC(=O)CSc1oc(-c2ccco2)nc1S(=O)(=O)c1ccc(Br)cc1` belongs “inactive”; to `CCc1ccc(NC(=O)C2CCCN2S(=O)(=O)c2ccc3nc(-c4ccccc4)[nH]c3c2)cc1` (stereo unspecified), “inactive”. To `CCn1cc(C(=O)N(C)Cc2ccccc2)c(=O)c2cc(S(=O)(=O)N3CCCCCC3)ccc21` belongs “inactive”; to `CCC(=O)N1N=C(c2ccc(OC)cc2)CC1c1cn(-c2ccccc2)nc1-c1cccs1` (stereo unspecified), “inactive”. As to `CCOC(=O)c1c(C)n(S(=O)(=O)c2ccc(C)cc2C)c2ccc(NS(=O)(=O)c3ccc(C)cc3C)cc12`, the Potency result was “inactive”. To `Cc1ccc(CNS(=O)(=O)c2ccc(C(=O)N(C)C)s2)cc1` belongs “inactive”. Turning to `CCC1(C)CC(=O)c2c(ccc3oc(C(=O)Nc4ccc(C(C)=O)cc4)c(C)c23)O1` (stereo unspecified), the Potency result is “inactive”. For `CCCNc1ncnc2c1c(-c1ccccc1)cn2-c1ccc(OCC)cc1` the value was 28.2 µM (active). Consider `CCNS(=O)(=O)c1ccc(NC(=O)CSc2nc(-c3ccco3)cc(C(F)(F)F)n2)cc1`, for which the Potency result was “inactive”. With `Cc1ccc(CNC(=O)CSc2c(C)cnc3c2c(=O)n(C)c(=O)n3C)cc1`, the Potency result was “inactive”. To `O=C(CN1C(=O)CCn2nc(-c3ccccc3)cc21)NCc1ccccc1` belongs “inactive”. For the compound `O=C(CCc1ccccc1)NCc1ccc2c(c1)CCN2C(=O)c1ccccc1`, the Potency result is “inactive”. To `CCOC(=O)c1c(C)[nH]c(C)c1S(=O)(=O)N1CCCC(C(=O)NCc2ccccc2Cl)C1` (stereo unspecified) belongs “inactive”. For `CCCCn1c(CNC(=O)C23CC4CC(CC(C4)C2)C3)nnc1SCC(=O)Nc1ccc(C)cc1` the value was “inactive”. For `N#Cc1ccc(-c2cccs2)nc1SCc1ccc(Br)cc1` the value was “inactive”; for `CCN(CCCNC(=O)c1cc2cc3cc(OC)ccc3nc2s1)c1ccccc1`, “inactive”.

Turning to `O=C(CN1C(=O)COc2ccc(S(=O)(=O)N3CCCCCC3)cc21)N1CCN(c2cccc(C(F)(F)F)c2)CC1`, the Potency result was “inactive”.

For the compound `Cc1cccc(OCCCC(=O)Nc2sc3c(c2C(N)=O)CCC(C)C3)c1` (stereo unspecified), the Potency entry is “inactive”. For `COc1ccc(-c2nnc(SCC(=O)Nc3ccccc3C)o2)cc1OC` the value was “inactive”. In the case of `O=C(COc1ccccc1Cl)Nc1ccc2nc(SCC(=O)N3CCCC3)sc2c1`, the Potency entry was “inactive”. Regarding `Cn1ccc2cc(S(=O)(=O)N3CCCC(C(=O)NCc4ccccc4F)C3)ccc21` (stereo unspecified), the Potency entry was “inactive”. To `Cc1ccc(Nc2nc3ccccc3nc2-n2nc(C)cc2C)c(Cl)c1` belongs “inactive”. In the case of `O=C(CCc1nc(CN2CCN(S(=O)(=O)c3ccc(F)cc3)CC2)no1)N1CCCCC1`, the Potency entry was “inactive”.

Regarding `COc1ccc(OC)c(NC(=O)CSC2=Nc3ccccc3C3=NC(CC(=O)NCCc4ccccc4)C(=O)N23)c1` (stereo unspecified), the Potency result is “inactive”.

In the case of `CCOc1cccc(C(=O)Nc2nnc(S(=O)(=O)N(C)c3ccc(C)cc3)s2)c1`, the Potency result was “inactive”. To `COc1ccc(-c2nc(CN3CCC(C(=O)NCCN(CC(C)C)CC(C)C)CC3)c(C)o2)cc1OC` belongs “inactive”; to `O=c1[nH]cnc2c1c(-c1ccccc1)cn2-c1ccc(F)cc1`, “inactive”; to `CCOC(=O)c1ccc(NC(=O)Cn2c(=O)n(-c3ccc(C)cc3)c(=O)c3c2cnn3C)cc1`, “inactive”. For the compound `Cc1ccc(OCC(=O)OCc2cc(=O)n3nc(C4CC4)sc3n2)cc1C`, the Potency result is “inactive”. Consider `COc1ccc(C)cc1NC(=O)COCc1cc(-c2cccs2)on1`, for which the Potency entry is “inactive”.

For `COc1cc2ccccc2cc1C(=O)Nc1cccc(-c2nc3ccccc3o2)c1`, the Potency result was “inactive”. To `Oc1ccc(-c2nc3ccc(Cl)cn3c2Nc2ccc3c(c2)OCO3)cc1` belongs “inactive”; to `O=[N+]([O-])/C=C/c1ccc2c(ccn2Cc2ccccc2)c1`, 20.7 µM (active). For `O=C(CSc1nnc(CNC(=O)c2ccccc2)n1-c1ccc(F)cc1)Nc1ccccc1F` the value was “inactive”; for `COc1ccc(N2C(=O)CSC23C(=O)N(Cc2cccc(F)c2)c2ccccc23)cc1Cl` (stereo unspecified), “inactive”.

Source of the values: PubChem BioAssay AID602179 (National Center for Advancing Translational Sciences (NCATS), 2012).
